For assay [1], the target named is Aldehyde dehydrogenase, mitochondrial (Homo sapiens) (UniProt P05091). As to the kind of experiment: qHTS for Inhibitors of the Aldehyde Dehydrogenase Family (ALDH2) Primary screen (AID 2061308).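 Also: plate controls were vehicle for no effect and reference inhibitor for full effect; nearly all actives have a fitted effect of over 55% in size.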
Assay [2] concerns the target Retinaldehyde dehydrogenase 3 (Homo sapiens) (UniProt P47895). Briefly: qHTS for Inhibitors of the Aldehyde Dehydrogenase Family (ALDH1A3) Primary screen (AID 2061315;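 also: plate controls were DMSO vehicle for no effect and reference inhibitor for full effect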). (qHTS replaces the single test concentration by a dilution series.)
The nature of assay [3]: BET inhibitor-based combinations targeting novel dependencies in MECOM-rearranged (r) AML: MV-4-11 cell line (AID 2202233). Also: nearly all actives have a fitted effect of over 45% in size. Also: potency is read from the fitted curve at half-maximal effect. The gist of the method: (§1)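 Cells at 500/well were exposed for 48 hr to MIPE v5.0 drugs as 11-point dose curves. Viability was read by CellTiter-Glo luminescence and normalized to DMSO and empty-well controls. Activity was expressed as AUC and per-cell-line Z-AUC.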

Assay [4] can be described thus: BET inhibitor-based combinations targeting novel dependencies in MECOM-rearranged (r) AML: SET-2 cell line (AID 2202231). Also: nearly all actives have a fitted effect of over 35% in size. Also: potency is read from the fitted curve at half-maximal effect.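 As to viability: plate controls were DMSO treated cells for no effect and wells without cells for full effect.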 As to conditions: SET-2 AML cells viability, CellTiter-Glo luminescence, 48 h; viability: stronger effect = lower value, concentration not given here. The gist of the method:
(§2)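 AML cell lines seeded at 500 cells/well, treated with 11-point dose curves for 48 h. Viability by CellTiter-Glo luminescence, normalised to DMSO and empty wells; activity expressed as AUC and per-cell-line Z-transformed AUC.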
(In ATP-based viability assays light output follows the ATP content of the culture.)

Assay [5] is described as follows: BET inhibitor-based combinations targeting novel dependencies in MECOM-rearranged (r) AML: OCI-AML3 cell line (AID 2202232). Also: nearly all actives have a fitted effect of over 35% in size. Also: potency is read from the fitted curve at half-maximal effect. As to conditions: Potency: OCI-AML3 viability. In outline:
as §2

A short description of assay [6]: BET inhibitor-based combinations targeting novel dependencies in MECOM-rearranged (r) AML: UCSD-AML1 cell line (AID 2202235). Also: nearly all actives have a fitted effect of over 40% in size. Also: potency is read from the fitted curve at half-maximal effect. The gist of the method:
as §1

The nature of assay [7]: BET inhibitor-based combinations targeting novel dependencies in MECOM-rearranged (r) AML: AML-194 cell line (AID 2202237; also: nearly all actives have a fitted effect of over 40% in size; also: potency is read from the fitted curve at half-maximal effect). In outline: as §2
Assay [8] in a line: BET inhibitor-based combinations targeting novel dependencies in MECOM-rearranged (r) AML: HNT-34 cell line (AID 2202234). Also: nearly all actives have a fitted effect of over 35% in size. Also: potency is read from the fitted curve at half-maximal effect. The gist of the method: as §1
Assay [9] in a line: BET inhibitor-based combinations targeting novel dependencies in MECOM-rearranged (r) AML: AML-191 cell line (AID 2202236; also: nearly all actives have a fitted effect of over 35% in size; also: potency is read from the fitted curve at half-maximal effect). The gist of the method:
as §2

Records with an inconclusive call do not appear. A number with no mark means an inactive call. Calls of active or inactive are those of the source. Calls follow the shape of the dose curve; as a rule, active = well fitted curve in the direction sought with a large enough effect; inconclusive = small, poorly fitted or top-dose-only effect, or another doubt; inactive = no such curve, though single readings can be large; an effect the other way counts as inactive or inconclusive. Residues, ends and D or L forms follow the SMILES beside them. *: point of attachment. Cbz = O=C(OCc1ccccc1)*

The record followed here is PubChem BioAssay (NCATS).

One may read the viability as a read-out of living cells in per cent, often relative to untreated cells.

As to `O=C(O)c1ccc(Nc2ncc3c(n2)-c2ccc(Cl)cc2C(c2c(F)cccc2F)=NC3)cc1`, the Potency entry in [1] and in assay [2] was “inactive” throughout. The Potency in assay [3] is 934 nM (active).
Take `O=C(Nc1ccc(S(=O)(=O)N2CCOCC2)cc1)c1cc(Cl)ccc1NS(=O)(=O)c1ccc(Cl)s1`: the Potency entry in assay [1], in assay [2], in [5], in assay [3], in assay [6] and in [7] was “inactive” each time. Also, the viability in assay [4] was 98.4%.
Regarding `C[C@H](N)C(=O)N[C@@H](Cc1ccc(O)cc1)C(=O)N1CCC[C@H]1C(=O)NCC(=O)N[C@@H](CCCCN)C(=O)N[C@@H](Cc1ccccc1)C(N)=O`, the results for the activity change, negative = inhibition in assay [1] and in [2] were 4.44% [at 11.2 µM] and -9.63% [at 11.2 µM], respectively.
Regarding `COc1cccc2nc(-c3cccs3)nc(NN3C(=O)C=C(C)C3=O)c12`, in assay [2], the Potency entry was “inactive”. In addition, the Potency in assay [4] is 417 nM (active); in [5], 417 nM (active); in [3], 166 nM (active); in [8], 263 nM (active); in assay [6], 105 nM (active); in assay [9], 148 nM (active).
Turning to `Cc1c(C(=O)NN2CCCCC2)nn(-c2ccc(Cl)cc2Cl)c1-c1ccc(Cl)cc1`, the Potency result in assay [5] and in assay [6] was “inactive” throughout. Besides, the Potency in [3] was 20900 nM (active).
As for `C=CC(=O)Nc1cc2c(Nc3ccc(F)c(Cl)c3)ncnc2cc1OCCCN1CCOCC1`, the Potency is 14800 nM (active) in [4]; 4680 nM (active) in [5]; 1320 nM (active) in assay [3]; 2630 nM (active) in [8]; 4680 nM (active) in assay [6]; 11800 nM (active) in assay [7].
In the case of `CSc1cccc(Nc2ncc3cc(-c4c(Cl)cccc4Cl)c(=O)n(C)c3n2)c1`, in assay [5], the Potency entry is “inactive”. Further, the Potency in assay [3] is 1860 nM (active).
`C/C=C(/COC(=O)/C(C)=C/C)C(=O)OC/C=C/c1ccc(OC)cc1`: the Potency result in assay [2] is “inactive”.
In the case of `O=C(CCCCCCC(=O)Nc1ccc([C@H]2O[C@@H](CSc3nc(-c4ccccc4)c(-c4ccccc4)o3)C[C@@H](c3ccc(CO)cc3)O2)cc1)NO`, the Potency result in assay [1] is “inactive”. For the same compound, the viability in assay [4] was 106%. Besides, the Potency in [8] was 6050 nM (active).
On to `CCCCOCCOc1nc(-c2ccc(C(=O)O)c(F)c2)sc1C`, for which, in assay [4], the viability is 85.8%. The Potency entry in assay [6] and in assay [7] was “inactive” throughout. In addition, in assay [9], the Potency is 2630 nM (active).
Turning to `Nc1nc(Cl)nc2c1ncn2[C@H]1C[C@H](O)[C@@H](CO)O1`, the Potency in assay [4] is 263 nM (active); in [5], 83.3 nM (active); in [3], 93.4 nM (active); in [8], 74.2 nM (active); in [6], 29.5 nM (active); in assay [9], 83.3 nM (active). Besides, the Potency in assay [7] is 74.2 nM (active).
Consider `COc1cccc([C@@H](C)NCCCc2ccccc2Cl)c1`, for which the Potency in assay [5] was 16600 nM (active); in assay [3] it was 20900 nM (active); in assay [7], 23500 nM (active).
Take `COc1cc(C(=O)NS(=O)(=O)c2ccccc2C)ccc1Cc1cn(C)c2ccc(NC(=O)OC3CCCC3)cc12`: in [4], the viability was 119%. Besides, the Potency entry in assay [5], in assay [3], in assay [8], in assay [6], in assay [9] and in [7] was “inactive” throughout.
Consider `CC(C)C[C@@H](C=O)NC(=O)[C@H](CC(C)C)NC(=O)[C@H](CC(C)C)NC(=O)OCc1ccccc1` (Cbz-Leu-Leu-Leu-aldehyde), for which the Potency in assay [4] is 1480 nM (active); in assay [5], 1860 nM (active); in [3], 2350 nM (active); in assay [8] it was 2350 nM (active); in assay [6] it was 2950 nM (active); in assay [9], 2350 nM (active). Also, the Potency in assay [7] is 2630 nM (active).
As to `CC(C)c1ccccc1Cc1cc(C(=O)Nc2ccc(S(=O)(=O)c3ccccc3C(C)(C)C)cc2)c(O)c(O)c1O`, the Potency in assay [5] was 4680 nM (active); in [3], 10500 nM (active); in assay [6], 10500 nM (active); in assay [7] it was 10500 nM (active).
For the compound `Cc1cccc(CN2CCN(C(c3ccccc3)c3ccc(Cl)cc3)CC2)c1` (stereo not given), the Potency in assay [3] was 20900 nM (active). Further, the Potency result in assay [9] and in assay [7] was “inactive” each time.
Consider `CC1=C(C)C(=O)C(C(CCCCCC(=O)O)c2ccccc2)=C(C)C1=O` (stereo not given), for which the viability in assay [4] is 93.3%. Further, the Potency entry in assay [5], in assay [6], in [9] and in assay [7] was “inactive” each time.
For `c1cc(-c2cnn3cc(-c4ccc(OCCN5CCCCC5)cc4)cnc23)ccn1`, the Potency in [4] was 8330 nM (active); in assay [5], 8330 nM (active); in assay [3] it was 83.3 nM (active); in assay [8], 1660 nM (active); in [6], 9340 nM (active); in assay [9], 8330 nM (active).
Turning to `CC(C)(Cc1nc(-c2ccc(O)cn2)no1)C(=O)NC1=C(C(=O)O)CCCC1`, in assay [2], the Potency result is “inactive”.
With `C[C@@H]1CN(CC(=O)N2CC(C)(C)c3ncc(Cc4ccc(F)cc4)cc32)[C@@H](CN2CCOC[C@H]2C)CN1`, the viability in [4] was 86.9%.
Take `O=C1c2ccccc2-[n+]2ccc3c([nH]c4ccccc43)c21`: the Potency in assay [4] is 2630 nM (active); in assay [5] it was 1860 nM (active); in assay [3], 1480 nM (active); in assay [8], 1860 nM (active); in assay [6] it was 1860 nM (active); in assay [9], 1660 nM (active). Besides, the Potency in assay [7] was 2350 nM (active).
As to `Cn1cncc1[C@@](N)(c1ccc(Cl)cc1)c1ccc2c(c1)c(-c1cccc(Cl)c1)cc(=O)n2C`, the Potency in assay [8] is 2.1 nM (active).
